Among the data in PubChem BioAssay AID868 (SRMLSC, 2007) are inhibition values, retold here.

The structures appear in SMILES notation. About 3,500 (1.8%) of roughly 190,000 compounds were called active. The full list was thinned out, with actives kept by preference. A number with no mark means an inactive call.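 How the source made its calls: active means inhibition above a set limit, 3 SD over mean compound inhibition (cut at about 8.4% in these data); inactive means the rest.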

One may read the inhibition as the relative decrease from the control value, in per cent.

The nature of this assay: inhibitors of the yeast RAM network, primary screen, dse1pr::URA3 reporter, 5-FOA selection (AID 868).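 Further: 0% = DMSO-only wells with no growth and 100% = 10 µM 1-NA-PP1 full growth; inhibition rescues growth on 5-FOA so higher OD means more RAM inhibition.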 Particulars: S. cerevisiae dse1pr::URA3 reporter, 5-FOA growth OD615, 2 d; at 50 µM; hits give high values; analog-sensitive cbk1-as2 kinase mutant strain.
Turning to `COc1cc(/C=C2/C(=O)ON=C2C)ccc1OCc1cccc(F)c1`, the inhibition is 1.59%.

Consider `CCOC(=O)/C(C#N)=C/c1ccc(N2CCCCC2)cc1`, for which the inhibition is 1.57%.

As to `Cc1ccc(N2CCN(C3=NC(=O)/C(=C\c4cccs4)S3)CC2)cc1`, the inhibition was 2.02%.

Regarding `COCc1c(N)c(C)nc(Cl)c1C#N`, the inhibition was 0.6%.

Regarding `COC(=O)Cc1ccc(Oc2ncc(C(F)(F)F)cc2Cl)cc1`, the inhibition was 0.6%.

Take `Cc1cc(Cl)ccc1OCCCC(=O)NCc1ccccn1`: the inhibition was -1.48%.

On to `Cc1onc(C(=O)NN)c1C(=O)N1CCN(C(c2ccccc2)c2ccccc2)CC1`, for which the inhibition is 0.14%.

For the compound `Fc1ccccc1Cn1cnc(NC(=S)NCCc2ccccc2)n1`, the inhibition was 6.41%.

With `O=C(c1cc2sccc2n1Cc1ccc(F)cc1)N1CCc2ccccc21`, the inhibition is 2.22%.

With `COc1ccc(OC)c(C2C3=C(N=c4s/c(=C\c5cccc(O)c5)c(=O)n42)c2ccccc2CC3)c1` (stereo not given), the inhibition was 12.7% (active).

On to `C=CCOC(=O)C1=C(C)N=C2SCCC(=O)N2C1/C=C/c1ccccc1OC` (stereo not given), for which the inhibition was 1.62%.

On to `COc1cc(N/C=C2\CC(=O)NC(C)=C2C#N)cc(OC)c1OC`, for which the inhibition was 2.13%.

In the case of `CCCn1c(=O)c2c(C(F)(F)F)cc(-c3cccs3)nc2n(CCC)c1=O`, the inhibition was 2.68%.

As for `Cc1noc(C)c1COc1ccc2ccc(=O)oc2c1`, the inhibition is 0.12%.

Take `COc1ccc(/C=C2\CCCC3C2=NN(C(=O)c2scnc2C)C3c2ccc(OC)cc2)cc1` (stereo not given): the inhibition is 8.89% (active).

For the compound `C/C=C(\C)C(=O)NCCN1C2=NC[C@H](Cc3ccc(O)cc3)N2C[C@@H]1Cc1ccc(OC)cc1`, the inhibition was -1.63%.

With `CCN(CC(=O)NCc1cccs1)C(=O)c1ccccc1F`, the inhibition was 1.03%.

With `COc1ccc(NS(=O)(=O)c2ccc(NC(C)=O)cc2)cc1OC`, the inhibition is 1.03%.

For `CC(C)Oc1ccc(Cc2n[nH]c(=S)n2Cc2ccccc2)cc1Cl`, the inhibition was 9.13% (active).

For `CCOC(=O)CSc1nc2c(sc(=S)n2CCc2ccccc2)c(=O)n1Cc1ccco1`, the inhibition is 10.1% (active).

On to `O=C(CSc1nc(-c2ccccc2)cs1)Nc1cccc([N+](=O)[O-])c1`, for which the inhibition is 11.7% (active).

Consider `CCOc1ccc(NC(=O)c2ccc(CSc3nnnn3C)cc2)cc1`, for which the inhibition is 2.05%.

On to `COc1ccc(-c2nnc(SC(=O)N3c4ccccc4Sc4ccccc43)o2)cc1`, for which the inhibition is 8.49% (active).

`O=C(CNC(=O)c1cc2c(s1)CCC2)Nc1ccccc1Br`: the inhibition is 1.93%.

Consider `O=C(CC1C(=O)NCCN1Cc1ccc(-c2ccccc2)cc1)NCc1ccncc1` (stereo not given), for which the inhibition is -0.27%.
